D2 ag-1 – agonists of human D2 dopamine receptor (beta-arrestin) | P14416 | DiscoveRx PathHunter D2 beta-arrestin, luminescence, 90 min; 100% = 57 uM dopamine signal | activation, % (concentration not given with the values) | hit rate 0.084% among 360,000 | AID 624465; in the data active = activation above about 40%; inconclusive = between about 15% and that limit
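Agonist mode: compounds alone added to overnight-plated D2 PathHunter cells for 90 min at 37 C, with 57 uM final dopamine (EC100) defining full response. Beta-arrestin recruitment detected by chemiluminescent reagent, read after 1 h at ambient temperature.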
D2 PAM-1 – positive allosteric modulators of human D2 dopamine receptor; potentiation, % (concentration not given with the values); DiscoveRx D2 beta-arrestin cells, luminescence, 90 min; 100% = 57 uM dopamine signal; hit rate 0.23% among 360,000; AID 624464; in the data active = potentiation above about 50%; inconclusive = mostly about 30% to 49%
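D2 cells co-treated with compound plus 50 nM dopamine (EC20) for 90 min at 37 deg C to detect potentiation. Beta-arrestin recruitment was read as enzyme-fragment luminescence after 1 h at ambient temperature. Full response was set by 57 uM dopamine.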
D2 ag-2 – D2 dopamine receptor (human) agonism. HEK293 T-REx D2 cells, calcium flux agonist mode. activation, % at 2 µM. hit rate 0.53% among 340,000;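 active = activation over 3 SD above normal in the single-dose calcium agonist read, cut at about 30% in these data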
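Tetracycline-induced HEK293 T-REx cells with force-coupled D2 receptor, plated overnight at 30 C, loaded with no-wash calcium dye. After a 10 s baseline, compound was pin-added and calcium flux read kinetically for 180 s; calcium rises flagged agonists.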
D2 antag – antagonizes the human D2 dopamine receptor; HEK293 TREx D2 cells, calcium flux, dopamine EC80; P14416; hit rate 2% among 340,000; inhibition, % at 10 µM; in the data active = inhibition above about 30%; inactive = below that, where a call was filed
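Calcium flux kinetic readout in an inducible HEK293 TREx D2 line plated overnight at 30 C. After 180 s compound exposure, an EC80 dopamine challenge follows with another 180 s kinetic read to detect antagonism.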
D2 PAM-2 – positive allosteric modulators of human D2 dopamine receptor; P14416; HEK293 T-REx D2, calcium flux, EC20 dopamine potentiation; potentiation, % at 10 µM; hit rate 0.34% among 340,000; AID 485347;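 active = potentiation over 3 SD above the plate norm, cut at about 30% in these data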
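Potentiation of an EC20 dopamine calcium response measured kinetically over 180 s, after a preceding 180 s compound-only read flagging agonists. Cells: inducible Hek293 Trex D2 line, 4000/well, cultured overnight at 30 C before dye loading.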
D3 ag – confirmation of human D3 dopamine receptor agonists, beta-arrestin; shares compounds with D2 ag-2; DiscoveRx D3 beta-arrestin cells, luminescence, 90 min; Potency, µM (highest dose often 76.9 µM), hits mostly activators; hit rate 4% among 2,300; AID 720506; also: nearly all actives have a fitted effect of over 70% in size
Target sequence (P35462 whole entry, looked up): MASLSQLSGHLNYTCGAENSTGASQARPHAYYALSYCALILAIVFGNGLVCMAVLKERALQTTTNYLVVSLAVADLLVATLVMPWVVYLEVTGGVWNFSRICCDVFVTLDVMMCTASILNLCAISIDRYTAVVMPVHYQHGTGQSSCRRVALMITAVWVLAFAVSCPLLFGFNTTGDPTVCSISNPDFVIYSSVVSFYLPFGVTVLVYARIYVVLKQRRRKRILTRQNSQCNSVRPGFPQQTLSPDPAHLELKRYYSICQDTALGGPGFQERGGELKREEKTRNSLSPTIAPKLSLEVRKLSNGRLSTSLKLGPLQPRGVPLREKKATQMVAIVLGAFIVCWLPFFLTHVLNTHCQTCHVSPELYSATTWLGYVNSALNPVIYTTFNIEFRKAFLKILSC
D2 ag-3 – D2 receptor agonism, beta-arrestin counterscreen; AID 720507; shares compounds with D2 ag-2; hit rate 5.9% among 2,300; DiscoveRx PathHunter D2 beta-arrestin, luminescence, 90 min; response scale: percent relative to full dopamine signal; Potency, µM (doses to about 76.9 µM), most hits filed as activators; also: nearly all actives have a fitted effect of over 70% in size
Numbers stand for hits. The list is not random: actives were taken first. Their share in the collection is about 2.4%. Unless noted, calls follow the shape of the dose curve; as a rule, active = well fitted activation curve with a large enough effect; inconclusive = small, poorly fitted or top-dose-only effect; inactive = flat fitted curve, though single readings scatter.

What do the screens show for `CN(C)S(=O)(=O)c1cc(NC(=O)CN2CCN(c3ccccc3)CC2)ccc1Cl`?
D2 ag-1: inconclusive; D2 PAM-1: inactive; D2 ag-2: 71; D2 antag: 64; D2 PAM-2: inactive; D3 ag: 50µM; D2 ag-3: inconclusive

Results for Cc1sc2nc(CSCC(=O)Nc3ccc(C(F)(F)F)cc3)[nH]c(=O)c2c1C ?
D2 ag-1: inactive; D2 PAM-1: inactive; D2 ag-2: inactive; D2 antag: inactive; D2 PAM-2: inactive; D3 ag: inactive; D2 ag-3: inactive

How did O=C1C2CCCN2C(=O)N1CCCN1CCN(c2cccc(Cl)c2)CC1 (configuration not stated) do in these assays?
D2 ag-1: inactive; D2 PAM-1: inactive; D2 ag-2: inactive; D2 antag: 31; D2 PAM-2: inactive; D3 ag: inactive; D2 ag-3: inactive

Results for COc1ccc(/[N+]([O-])=C/c2ccco2)cc1 ?
D2 ag-1: inactive; D2 PAM-1: inactive; D2 ag-2: inactive; D2 antag: inactive; D2 PAM-2: inactive; D3 ag: inactive; D2 ag-3: inactive

Results for COc1ccc(Cl)cc1NC(=O)Cn1c(=O)n(Cc2nc(C)no2)c(=O)c2ccccc21 ?
D2 ag-2: inactive; D2 PAM-2: inactive

Results for Cc1cc(OCc2cc(C(=O)N3CCC(Oc4cccnc4)CC3)no2)cc(C)c1Cl ?
D2 ag-1: inactive; D2 PAM-1: inactive; D2 ag-2: 51; D2 antag: inactive; D2 PAM-2: inactive; D3 ag: inactive; D2 ag-3: inconclusive

How did Cc1cc(=O)oc2cc(OCC(O)CN3CCc4ccccc4C3)ccc12 (configuration not stated) do in these assays?
D2 ag-1: inactive; D2 PAM-1: inactive; D3 ag: inactive; D2 ag-3: inactive

How did Cc1cc(=O)oc2cc(OCC(O)CN3CCN(c4ccccc4)CC3)ccc12 (configuration not stated) do in these assays?
D2 ag-1: 52; D2 PAM-1: inactive; D2 ag-2: 90; D2 antag: 72; D2 PAM-2: inactive; D3 ag: inactive; D2 ag-3: inconclusive

Results for C=C(C)C1CC=C(CN2CCC(C(=O)OCC)CC2)CC1 (configuration not stated) ?
D2 ag-1: inactive; D2 PAM-1: inactive; D2 ag-2: 60; D2 antag: 72; D2 PAM-2: inactive; D3 ag: inactive; D2 ag-3: inactive

Results for Cc1ccc(CN2CCN(c3ncccn3)CC2)o1 ?
D2 ag-1: inconclusive; D2 PAM-1: inconclusive; D2 ag-2: 85.3; D2 antag: 85.7; D2 PAM-2: inactive; D3 ag: inactive; D2 ag-3: inconclusive

How did C/C(=N\NC(=S)NC1CCCCC1)c1ccccc1 do in these assays?
D2 ag-1: inactive; D2 PAM-1: inactive; D2 ag-2: 45; D2 antag: 41; D2 PAM-2: inactive; D3 ag: inactive; D2 ag-3: inactive

What do the screens show for `COc1ccc(Br)cc1CN1CCN(C(=O)c2ccco2)CC1`?
D2 ag-1: inactive; D2 PAM-1: inactive; D3 ag: inactive; D2 ag-3: inactive

How did O=c1[nH]cnc2sc3c(c12)CCN(Cc1ccccc1)C3 do in these assays?
D2 ag-1: inconclusive; D2 PAM-1: inactive; D2 ag-2: 62; D2 antag: inactive; D2 PAM-2: inactive; D3 ag: inactive; D2 ag-3: inactive

Results for Cn1c(CC(=O)NNC(=O)c2ccccc2[N+](=O)[O-])nc2ccccc21 ?
D2 ag-1: inactive; D2 PAM-1: inactive; D2 ag-2: inactive; D2 antag: inactive; D2 PAM-2: inactive; D3 ag: inactive; D2 ag-3: inactive

How did COc1cc(Cn2cnnn2)ccc1O do in these assays?
D2 ag-1: inactive; D2 PAM-1: inactive; D2 ag-2: inactive; D2 antag: inactive; D2 PAM-2: inactive; D3 ag: inactive; D2 ag-3: inactive

How did O=C(Nc1ccc(S(=O)(=O)N2CCCC2)cc1)c1ccc(CN2CCOCC2)cc1 do in these assays?
D2 ag-1: inactive; D2 PAM-1: inactive; D2 ag-2: inactive; D2 antag: inactive; D2 PAM-2: inactive

What do the screens show for `OC1(Cc2cc(-c3ccccc3)no2)CCN(CCCc2ccccc2)CC1`?
D2 ag-1: inactive; D2 PAM-1: inactive; D2 ag-2: 46; D2 antag: 73; D2 PAM-2: inactive; D3 ag: inconclusive; D2 ag-3: inactive

How did Cc1ccc(NC(=O)CN2CCN(c3ccccn3)CC2)cc1S(=O)(=O)N(C)C do in these assays?
D2 ag-1: 58; D2 PAM-1: inactive; D2 ag-2: 69; D2 antag: 77; D2 PAM-2: inactive; D3 ag: 1.4µM; D2 ag-3: 14µM

What do the screens show for `COc1ccc(NC(=O)CSc2ccc3nnc(CCNC(=O)c4ccccc4)n3n2)cc1`?
D2 ag-1: inactive; D2 PAM-1: inactive; D2 ag-2: inactive; D2 antag: inactive; D2 PAM-2: inactive; D3 ag: inactive; D2 ag-3: inactive

How did O=C(NCCCn1ccnc1)C(=O)NCC(c1cccnc1)N1CCN(c2ccccc2)CC1 (configuration not stated) do in these assays?
D2 ag-1: inactive; D2 PAM-1: inactive; D2 ag-2: 43; D2 antag: inactive; D2 PAM-2: inactive; D3 ag: inactive; D2 ag-3: inactive

How did Cc1cc(C)n2c(SCC(=O)N(C)C3CCS(=O)(=O)C3)nnc2n1 (configuration not stated) do in these assays?
D2 ag-1: inactive; D2 PAM-1: inactive; D2 ag-2: 60; D2 antag: inactive; D2 PAM-2: inactive; D3 ag: inactive; D2 ag-3: inactive

What do the screens show for `CCc1ccc(C(=O)c2cn(CC(=O)Nc3ccc4c(c3)OCCO4)c3ccc(CC)cc3c2=O)cc1`?
D2 ag-2: inactive; D2 PAM-2: inactive

How did O=C(NCCN1CCN(c2cccc(Cl)c2)CC1)C1CCCN(S(=O)(=O)c2cnc[nH]2)C1 (configuration not stated) do in these assays?
D2 ag-1: inactive; D2 PAM-1: inactive; D2 ag-2: 81; D2 antag: 81; D2 PAM-2: inactive; D3 ag: inconclusive; D2 ag-3: inconclusive

Results for COc1cccc(CN2CCN(C(=O)c3cccc(OC)c3)CC2)c1 ?
D2 ag-1: inactive; D2 PAM-1: inactive; D2 ag-2: inactive; D2 antag: inactive; D2 PAM-2: inactive

What do the screens show for `CCN(CC)S(=O)(=O)c1cccc(S(=O)(=O)N2CCCCC2)c1`?
D2 ag-1: inactive; D2 PAM-1: inactive; D2 ag-2: 36; D2 antag: inactive; D2 PAM-2: inactive; D3 ag: inactive; D2 ag-3: inactive

How did CCN1CCN(C2=C(NS(=O)(=O)c3ccc(NC(C)=O)cc3)C(=O)c3ccccc3C2=O)CC1 do in these assays?
D2 ag-1: inactive; D2 PAM-1: inactive; D2 ag-2: inactive; D2 antag: inactive; D2 PAM-2: inactive
